# Values without a mark were called inactive.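 Rule for the calls: active = fitted concentration giving half the fluorescence drop below 100 µM; inactive = the rest.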
# Assay: compound effects, K562 without functional ABCB6 – cell-based, flow cytometry, PowderSet01 powders, counter-screen for ABCB6 inhibitor project, dose response (AID 651662)
# Conditions: K562 empty-vector cells, 1 h; series mostly up to 100 µM; percent response (fluorescence change): at the top concentration
row,SMILES,percent response (fluorescence change) [%]
1,CCc1ccc(NC(=O)c2nc(S(=O)(=O)Cc3ccccc3)ncc2Cl)cc1,518
2,CCOc1ccccc1NC(=O)c1nc(S(=O)(=O)Cc2cccc(C)c2)ncc1Cl,512
3,CC(=O)Nc1ccc(NC(=O)c2nc(S(=O)(=O)Cc3ccccc3)ncc2Cl)cc1,443
4,CC(=O)Nc1ccc(NC(=O)c2nc(S(=O)(=O)Cc3cccc(C)c3)ncc2Cl)cc1,2610

# Reference: PubChem BioAssay AID651662 (NMMLSC, 2012)
